# Only some compounds are listed: those with a hit (about 9.6% of all), similar ones and a draw of the others.
# Insulin prom up: MIN6 insulin promoter up-regulation; z-score at 5 µM; 190,000 compounds, 0.3% hits; MIN6 insulin promoter-GFP reporter, high-content imaging; hits give high values;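 active = z-score above 3 at 5 µM with at least 500 cells counted in the well; inconclusive = wells under 500 cells, flagged as cytotoxic or low count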
# Autophagy HCS: alters autophagy in cells. MEF GFP-LC3 puncta imaging; test concentration mostly 10 µM. 190,000 compounds, 0.98% hits. AID 463193. calls only at 10 µM (by protocol);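 active = percentage of spot-positive cells more than 3 SD above its plate mean, without a fluorescence outlier flag or 80% toxicity; inconclusive = no clear call, values can overlap the other calls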;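 note: spot-positive cell cutoff set from DMSO-treated cells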
# PTEN del growth: growth suppressors of cells with PTEN tumor suppressor deletion. HCT116 PTEN-null viability, CellTiter-Glo, 60 h; hits give low values. viability, % at 10 µM. 140,000 compounds, 1.2% hits;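 active = viability at or below a set limit, 4 SD under the median of all tested compounds, cut at about 3.7% in these data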;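 note: PTEN knockout HCT116 line with beta catenin targeted HCT116 as companion control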
# L major viab: reduces viability of Leishmania major promastigotes; resazurin fluorescence viability; inhibition, % at 10 µM; 200,000 compounds, 9% hits; in the data active = inhibition above about 50%;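 note: promastigotes grown with compound for 44 hours at 28 °C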
# Insulin prom inh: TRM-6 insulin promoter activity inhibition | TRM-6 cells (human fetal islet line), insulin promoter-eGFP reporter, imaging; reporter expression induced with tamoxifen | inhibition, % at 2 µM | 130,000 compounds, 0.9% hits | AID 1273;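 active = inhibition above the mean plus 3 SD, with well images judged a real hit on visual review, cut at about 60% in these data, passing the limit was not always enough; inconclusive = inhibition over the cutoff but images rejected on review; inactive = inhibition not above the cutoff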
# HCT116 bCat-KO: beta-catenin-lacking colon tumor cell growth suppression | HCT116 beta-catenin knockout viability, CellTiter-Glo, 60 h; hits give low values | viability, % at 10 µM | 140,000 compounds, 1.5% hits | AID 818;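 active = viability at or under a set limit, the compound median less 4 SD, cut at about 6% in these data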;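 note: 0% = Hyamine 1622 control at 20 µM and 100% = untreated cell control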
# Starred values were filed as active, the others as inactive; i = inactive; ? = inconclusive; . = not tested or not shown; + = active, no number.
SMILES,Insulin prom up,Autophagy HCS,PTEN del growth,L major viab,Insulin prom inh,HCT116 bCat-KO
COCCNC(=O)CN(C(=O)c1ccc(N2CCCC2)nc1)c1ccccc1,-0.09,+,.,-2,i,.
CCc1ccc(/C=C/C(=O)c2cc(Br)ccc(=O)c2O)cc1,0.2,i,7,11,-3,5.1*
O=C(CN1CCCCC1)Nc1ccc(S(=O)(=O)N2CCOCC2)cc1,.,i,95,97*,-4,97
O=C1CN(C(=O)COC(=O)c2oc3ccccc3c2COc2ccccc2)c2ccccc2N1,0.43,i,80,-5,22,84
O=C(CSc1nnc(-c2ccccc2)n1-c1ccccc1)NCc1ccco1,-0.08,i,101,3,-29,102
Cc1cc(NC(=O)COC(=O)COc2cccc3c2OC(C)(C)C3)no1,0.23,i,109,-2,.,107
N#CCSc1nc(N)c(C#N)c(C2CCCCC2)c1C#N,-0.44,i,53,15,.,68
Cc1ccc(C)c(S(=O)(=O)NCc2ccc(C(=O)N3CCCCCC3)cc2)c1,0.06,i,90,14,77*,95
CN(C)CCCN1C(=O)c2oc3ccc(Cl)cc3c(=O)c2C1c1cccnc1 (centres undefined),.,.,93,-3,.,96
O=C(CNc1cccc2ccccc12)N/N=C/C(Br)=C/c1ccccc1,0.15,i,1.2*,-2,-63,2.7*
Cc1ccc2nc(Cl)c(/C=N/Nc3nc(C)cc(C)n3)c(=O)n2c1,-0.83,i,21,57*,-25,9
CCN(c1ccccc1)S(=O)(=O)c1ccc(OCC(=O)Nc2cc(C)on2)cc1,0.97,i,99,-1,-28,94
CCOc1ccc(C2CC(c3c(O)c4ccccc4oc3=O)=NN2c2ccccc2)cc1OC (centres undefined),.,+,.,3,-338,.
OC(COc1ccccc1Cl)CN1CCN(CC(O)COc2ccccc2Cl)CC1 (centres undefined),0.21,i,43,88*,.,43
CN(Cc1ccccc1)c1nc(-c2cccc([N+](=O)[O-])c2)nc2ccccc12,0.13,i,73,92*,-43,74
Cc1ccccc1-n1c(SCC(=O)N(C)C2CCS(=O)(=O)C2)nc2ccccc2c1=O (centres undefined),-0.16,i,.,-11,.,.
CC(=O)c1cc(C#N)c(SCc2ccccn2)nc1C,-0.09,.,.,.,.,.
O=C1c2sc3nc4c(c(=O)n3c2C(=O)N1c1ccccc1)CCC4,0.23,i,56,5,-9,59
COCCCNCCOc1ccc(C)cc1[N+](=O)[O-],0.42,i,105,90*,23,95
Cc1cc(C(=O)N(NC(=O)C(C)C)c2ccccc2)cs1,-0.69,i,.,-2,.,.
O=C(N/N=C/C(Cl)=C\c1ccccc1)c1cnccn1,0.2,i,6,10,-12,4.0*
CN(C)S(=O)(=O)N1CCCC(C(=O)c2ccc(C(F)(F)F)cc2)C1 (centres undefined),-0.24,i,.,-1,.,.
CCOC(=O)/C(C#N)=C/c1ccc(OCC(=O)Nc2ccc(OC)cc2)c(OC)c1,0.63,i,60,-3,.,81
O=C(COC(=O)CN1C(=O)C2CCCCC2C1=O)Nc1cc(S(=O)(=O)N2CCOCC2)ccc1Cl (centres undefined),0.08,i,98,-6,7,97
COCc1cc(C)nc(OCC(=O)N/N=C/c2ccc(C)cc2)c1C#N,0.25,.,.,.,.,.
COC(=O)c1ccccc1NC(=O)Cn1c(-c2nonc2N)nc2ccccc21,-0.28,+,18,-5,-205,16
O=C(/C=C/Sc1ccccc1)c1ccc(Cl)cc1,0.2,i,8,92*,7,11
COc1ccc(NC(=O)/C(=C\c2cc(OC)c(OC)cc2[N+](=O)[O-])NC(=O)c2ccccc2)cc1,0.06,i,93,1,-17,89
CCOC(=O)c1c(C)[nH]c(C)c1C(=O)COC(=O)/C=C/c1cccc(F)c1,-0.47,i,85,0,.,94
O=C(OCCN1C(=O)c2cccc3c(N4CCOCC4)ccc(c23)C1=O)c1ccccc1Cl,0.31,+,5,86*,14,5.3*

# Assay outcomes from PubChem.
